Reference: PubChem BioAssay (NCI)
About 83,000 compounds went through this panel and 20% of them were active in at least one assay; those are over-represented in the sample as a whole.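 Cell lines were cultured in 96-well plates, exposed to a single compound concentration, and assessed for percent growth 48 hours later.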 A number with no mark means an inactive call. Activity calls are given as the source filed them. The calls were made as follows: active = growth percent below 10; inactive = the rest.

System: SNB-19 CNS
Assay: NCI-60 one-dose screen, 48 h (100 = growth as untreated, 0 = no growth, -100 = all killed)
Settings: 10 µM unless noted

SMILES | growth
O=C(COc1cccc(/C=C2\Oc3ccccc3C2=O)c1)c1ccc([N+](=O)[O-])cc1 | 91.3%
CC[C@]12C=CCN3CC[C@@]4(c5ccc(OC)cc5N(C)[C@H]4[C@@](O)(C(=O)OC)[C@@H]1OC(=O)CCC(=O)N[C@H](Cc1c[nH]c4ccccc14)C(=O)OC)[C@@H]32 | -51.2% [100 µM] (active)
C=C(C)[C@@H]1CC[C@]2(C(N)=O)CC[C@]3(C)[C@H](CC[C@@H]4[C@@]5(C)C/C(=C/c6cccnc6)[C@H](O)C(C)(C)[C@@H]5CC[C@]43C)[C@@H]12 | 39% [100 µM]
CSc1nc2sc3cc(Cl)c(Cl)cc3n2c(=N)c1C#N | 100%
COc1ccc(/C=C2\N=C(Nc3ccccc3)N(NC(=O)c3ccccn3)C2=O)cc1 | 87.2%
O=C(NCCCNC(=O)OCc1ccc2cccc(O)c2n1)OCc1ccc2cccc(O)c2n1 | 54.6%
COc1cc(C(=O)/C=C/c2c(-c3ccc(F)cc3)nc3sccn23)cc(OC)c1OC | 10%
CCCCCCCCCCCCNC(=S)N/N=C/c1ccccc1O | 80.2%
CCCc1cc2cc(-n3nc(C)c4c3CC(C)(C)CC4=O)cc(NC3CCSCC3)c2c(=O)[nH]1 | 72%
COc1ccc(-c2cc(-c3ccc(OC)c(OC)c3)nc(SCCCCCC(=O)NO)n2)cc1 | 65.8%
CCC(C)[C@H](NC(=O)NC(=O)NC(=O)CI)C(=O)OC (stereo partly drawn) | 93.8%
CCN(CC)c1ccc(/C=C/c2ccc3cc(C)ccc3[n+]2CC)cc1 | 24.8%
N/C(=N\c1nc2ccccc2[nH]1)NC(=O)Cc1cccc2ccccc12 | 87.6%
CC1(C)CC[C@]2(C(N)=O)CC[C@]3(C)C(=CC[C@@H]4[C@@]5(C)C/C(=C/c6ccncc6)C(=O)C(C)(C)[C@@H]5CC[C@]43C)[C@@H]2C1 | -83.8% [100 µM] (active)
Cc1ccc(C2=C/C(=C/c3ccc(Br)cc3)C(=O)N2CCc2ccc(S(N)(=O)=O)cc2)cc1 | 89.7%
Cc1ccc(NCCN2CCCCC2)c2c(=O)c3ccccc3sc12 | 36%
CC1(C)CC(=O)c2c(ccc(C(=O)C[C@@H](N)CO)c2N)O1 | 14%

SMILES | growth
CCCCC1COc2cccc3c2N1C=C/C3=C\C(=O)n1ccc2ccccc21 (stereo not drawn) | 84.9%
CC(C)CSc1ncnc2nc[nH]c12 | 93.8%
CC1(C)CC[C@]2(C(=O)O)CC[C@]3(C)C(=CC[C@@H]4[C@@]5(C)C/C(=C/c6cccnc6)[C@H](O)C(C)(C)[C@@H]5CC[C@]43C)[C@@H]2C1 | 16.6% [100 µM]
COc1ccc(C=C2c3ccccc3-c3ccccc32)cc1 | 51.4%
C#C[C@]1(O)CC[C@H]2[C@@H]3CC=C4c5nc(Nc6ccc(OC)cc6OC)sc5CC[C@]4(C)[C@H]3CC[C@@]21C | 31.2%
CCOC(=O)c1nn(C2CCCCO2)c2ccc(NC(=O)CSc3nc4ccccc4c(=O)[nH]3)cc12 (stereo not drawn) | 76.3%
O=c1[nH]cnc2c1ccn2C1OC(CO)C(O)C1O (stereo not drawn) | 78.3%
CCOC(=O)C(=Cc1ccccc1[N+](=O)[O-])C(=O)OCC | 59.6%
Cc1cc(C)c(S(=O)(=O)/N=c2/n(-c3ccccc3)nc3n2CCN3C2=NCCN2)c(C)c1 | 91.5%
COC(=O)c1cc2c(=O)[nH]cc3c2c(n1)CCC3 | 96.2%
Cn1cc(-c2noc(C(=O)c3cn(C)c4ncccc34)n2)c2ccccc21 | 93.1%
O=c1cc(-c2ccccc2)oc2cc(OCc3cn(Cc4ccc(F)cc4)nn3)cc(O)c12 | -32.7% [100 µM] (active)
Cc1ccc(Cn2c(O)c(N=NC(=O)c3ccc(S(N)(=O)=O)cc3)c3ccccc32)cc1 | 100%
CC[C@]12C=CCN3CC[C@@]4(c5ccc(OC)cc5N(C)[C@H]4[C@@](O)(C(=O)OC)[C@@H]1OC(=O)CCC(=O)O[C@H]1CC[C@H]4[C@@H]5CCC6=CC(=O)CC[C@@H]6[C@H]5CC[C@]14C)[C@@H]32 | 21.7% [100 µM]
CCC(Br)(CC)C(=O)c1ccc(OCC(=O)O)c(Cl)c1Cl | 104%
Oc1c(CNCCNCc2cc(Cl)cc(Cc3ccccc3)c2O)cc(Cl)cc1Cc1ccccc1 | 2.51% (active)
